For 2 sequences, binding signal results are on record in paper PMC7862700, “An all-to-all approach to the identification of sequence-specific readers for epigenetic DNA modifications on cytosine”.

Assay in all cases: DAPPL (digital affinity profiling via proximity ligation, sequencing); 10 mM Tris-HCl pH 7.5, 50 mM NaCl, 1 mM DTT, 4% glycerol, room temperature, 30 min; GST-TFs on glutathione beads, 16-mer random dsDNA library, 0.1% formaldehyde crosslink after washing; high values mean tight binding
Assay [1] deals with T1, FLI1 (Homo sapiens, UniProt Q01543 1-452).
T1 sequence: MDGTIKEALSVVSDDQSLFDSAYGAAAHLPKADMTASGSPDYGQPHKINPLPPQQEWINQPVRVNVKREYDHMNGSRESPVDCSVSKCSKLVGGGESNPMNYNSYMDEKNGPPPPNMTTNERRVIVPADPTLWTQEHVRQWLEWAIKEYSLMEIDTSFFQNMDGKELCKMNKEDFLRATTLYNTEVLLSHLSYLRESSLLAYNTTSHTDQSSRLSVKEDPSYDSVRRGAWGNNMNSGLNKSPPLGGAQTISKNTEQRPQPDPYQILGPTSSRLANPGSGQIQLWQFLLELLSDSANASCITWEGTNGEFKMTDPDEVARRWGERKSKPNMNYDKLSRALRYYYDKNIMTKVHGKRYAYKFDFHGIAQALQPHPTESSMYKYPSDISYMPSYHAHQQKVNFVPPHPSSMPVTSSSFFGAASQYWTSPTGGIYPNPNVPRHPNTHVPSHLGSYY
The settings on record: protein: recombinant; tags: N-terminal GST; dsDNA, one strand shown. Put shortly:
(§1)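 The binding signal reported is, for every hexamer, its read frequency for a factor over its read frequency for the tag-only sample. Reads came from pools of yeast-expressed, GST-fused human transcription factors on glutathione beads, barcoded with DNA and mixed with that sample, which were incubated with 200 nmole of a random double-stranded 16-mer DNA library in Tris/NaCl/DTT/glycerol buffer at room temperature for 30 min. After washing, the pools were crosslinked with 0.1% formaldehyde, proximity-ligated with BsaI/T4 ligase for 1 h at 37 °C, PCR-amplified and sequenced on an Illumina NextSeq500.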

The target of assay [2] is T2, ELK1 (Homo sapiens, UniProt P19419 1-428).
T2 sequence: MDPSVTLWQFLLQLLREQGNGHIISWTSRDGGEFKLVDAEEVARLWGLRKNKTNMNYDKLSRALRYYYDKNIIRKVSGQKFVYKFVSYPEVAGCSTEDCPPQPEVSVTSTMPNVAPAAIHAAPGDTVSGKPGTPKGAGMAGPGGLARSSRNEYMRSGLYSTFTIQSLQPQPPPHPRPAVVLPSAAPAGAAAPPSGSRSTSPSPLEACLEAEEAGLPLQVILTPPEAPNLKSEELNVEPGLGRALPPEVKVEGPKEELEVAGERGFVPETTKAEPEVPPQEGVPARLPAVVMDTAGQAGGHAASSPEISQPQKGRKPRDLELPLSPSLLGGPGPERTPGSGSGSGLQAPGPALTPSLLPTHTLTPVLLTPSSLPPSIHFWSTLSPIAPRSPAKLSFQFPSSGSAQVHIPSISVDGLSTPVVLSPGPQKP
The note with it: protein: recombinant; tags: N-terminal GST; dsDNA, one strand shown. The method in brief: as §1

In assay [3] the target is T3, GABPA (Homo sapiens, UniProt Q06546 1-454).
T3 sequence: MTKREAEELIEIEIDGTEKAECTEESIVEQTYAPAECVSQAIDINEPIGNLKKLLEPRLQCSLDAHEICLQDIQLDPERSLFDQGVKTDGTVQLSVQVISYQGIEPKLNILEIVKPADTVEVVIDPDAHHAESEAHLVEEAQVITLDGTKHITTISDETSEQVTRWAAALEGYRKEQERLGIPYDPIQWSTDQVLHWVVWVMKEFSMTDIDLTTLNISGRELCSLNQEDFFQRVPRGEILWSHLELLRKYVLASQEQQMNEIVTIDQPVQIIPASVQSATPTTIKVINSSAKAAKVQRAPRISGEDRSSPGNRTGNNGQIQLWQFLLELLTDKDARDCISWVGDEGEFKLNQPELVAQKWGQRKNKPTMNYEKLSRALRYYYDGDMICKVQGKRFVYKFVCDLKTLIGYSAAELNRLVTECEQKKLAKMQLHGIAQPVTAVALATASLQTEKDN
The note with it: protein: recombinant; tags: N-terminal GST; dsDNA, one strand shown. Put shortly:
as §1

Assay [4] has as its target T4, ERG (Homo sapiens, UniProt P11308 1-479).
T4 sequence: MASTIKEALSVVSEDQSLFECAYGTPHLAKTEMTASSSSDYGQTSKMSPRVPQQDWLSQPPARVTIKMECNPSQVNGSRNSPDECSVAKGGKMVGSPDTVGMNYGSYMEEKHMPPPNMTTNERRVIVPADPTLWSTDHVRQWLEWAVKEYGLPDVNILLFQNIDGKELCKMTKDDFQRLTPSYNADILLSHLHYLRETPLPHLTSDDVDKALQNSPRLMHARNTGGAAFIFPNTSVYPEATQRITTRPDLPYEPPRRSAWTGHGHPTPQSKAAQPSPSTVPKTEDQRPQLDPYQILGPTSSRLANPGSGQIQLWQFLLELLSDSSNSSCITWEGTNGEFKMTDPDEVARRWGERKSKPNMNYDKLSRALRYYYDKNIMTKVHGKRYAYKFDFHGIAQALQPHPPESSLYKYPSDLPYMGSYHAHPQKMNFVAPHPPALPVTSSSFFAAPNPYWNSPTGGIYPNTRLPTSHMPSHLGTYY
The settings on record: protein: recombinant; tags: N-terminal GST; dsDNA, one strand shown. Put shortly:
as §1

The target in assay [5] is ELF1 (Homo sapiens, UniProt P32519 1-619). The settings on record: protein: recombinant; tags: N-terminal GST; dsDNA, one strand shown. The method in brief: as §1
ELF1, sequence (P32519 whole entry): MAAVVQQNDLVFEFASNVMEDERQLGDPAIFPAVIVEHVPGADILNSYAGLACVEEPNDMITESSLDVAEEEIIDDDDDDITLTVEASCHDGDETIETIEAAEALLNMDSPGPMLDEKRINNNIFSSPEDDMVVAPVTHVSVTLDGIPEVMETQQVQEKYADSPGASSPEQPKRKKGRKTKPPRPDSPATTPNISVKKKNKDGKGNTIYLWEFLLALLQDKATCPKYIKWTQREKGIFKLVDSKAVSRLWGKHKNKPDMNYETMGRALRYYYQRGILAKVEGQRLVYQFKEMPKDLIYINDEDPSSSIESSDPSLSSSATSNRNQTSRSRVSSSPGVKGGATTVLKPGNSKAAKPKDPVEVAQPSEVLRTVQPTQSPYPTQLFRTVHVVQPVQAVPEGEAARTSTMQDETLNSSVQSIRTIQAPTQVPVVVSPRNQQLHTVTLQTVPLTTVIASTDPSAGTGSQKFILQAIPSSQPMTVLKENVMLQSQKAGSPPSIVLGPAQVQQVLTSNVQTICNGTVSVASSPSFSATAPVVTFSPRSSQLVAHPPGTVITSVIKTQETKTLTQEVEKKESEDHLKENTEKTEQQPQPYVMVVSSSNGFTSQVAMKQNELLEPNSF
The target of assay [6] is T5, EHF (Homo sapiens, UniProt Q9NZC4 1-300).
T5 sequence: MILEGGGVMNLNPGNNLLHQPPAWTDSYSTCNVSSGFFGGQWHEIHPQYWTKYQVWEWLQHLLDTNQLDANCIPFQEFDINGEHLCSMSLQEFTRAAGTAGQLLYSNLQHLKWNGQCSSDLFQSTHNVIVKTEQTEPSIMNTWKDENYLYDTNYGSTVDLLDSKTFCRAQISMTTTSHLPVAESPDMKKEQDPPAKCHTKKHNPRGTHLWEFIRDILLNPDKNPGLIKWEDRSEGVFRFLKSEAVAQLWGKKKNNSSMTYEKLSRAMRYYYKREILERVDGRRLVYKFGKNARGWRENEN
The note with it: protein: recombinant; tags: N-terminal GST; dsDNA, one strand shown. Put shortly:
as §1

The target of assay [7] is SPI1 (Homo sapiens, UniProt P17947 1-270). The note with it: protein: recombinant; tags: N-terminal GST; dsDNA, one strand shown. Put shortly:
as §1

Assay [8] deals with SPIB (Homo sapiens, UniProt Q01892 1-262). The settings on record: protein: recombinant; tags: N-terminal GST; dsDNA, one strand shown. The method in brief:
as §1

Assay [9] addresses T6, FEV (Homo sapiens, UniProt Q99581 1-238).
T6 sequence: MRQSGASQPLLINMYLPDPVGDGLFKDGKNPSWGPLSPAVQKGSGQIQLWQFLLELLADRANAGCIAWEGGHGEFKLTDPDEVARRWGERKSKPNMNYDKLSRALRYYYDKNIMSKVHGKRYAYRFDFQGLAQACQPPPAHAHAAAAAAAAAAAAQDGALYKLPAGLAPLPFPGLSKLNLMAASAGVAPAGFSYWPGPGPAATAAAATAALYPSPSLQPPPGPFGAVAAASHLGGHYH
The settings on record: protein: recombinant; tags: N-terminal GST; dsDNA, one strand shown. Put shortly: as §1

Assay [10] addresses ETV5 (Homo sapiens, UniProt P41161 1-510). The settings on record: protein: recombinant; tags: N-terminal GST; dsDNA, one strand shown. The method in brief: as §1
Assay [11] deals with HSF1 (Homo sapiens, UniProt Q00613 1-529). The settings on record: protein: recombinant; tags: N-terminal GST; chain copies: 3; dsDNA, one strand shown. Put shortly: as §1
HSF1, sequence (Q00613 whole entry): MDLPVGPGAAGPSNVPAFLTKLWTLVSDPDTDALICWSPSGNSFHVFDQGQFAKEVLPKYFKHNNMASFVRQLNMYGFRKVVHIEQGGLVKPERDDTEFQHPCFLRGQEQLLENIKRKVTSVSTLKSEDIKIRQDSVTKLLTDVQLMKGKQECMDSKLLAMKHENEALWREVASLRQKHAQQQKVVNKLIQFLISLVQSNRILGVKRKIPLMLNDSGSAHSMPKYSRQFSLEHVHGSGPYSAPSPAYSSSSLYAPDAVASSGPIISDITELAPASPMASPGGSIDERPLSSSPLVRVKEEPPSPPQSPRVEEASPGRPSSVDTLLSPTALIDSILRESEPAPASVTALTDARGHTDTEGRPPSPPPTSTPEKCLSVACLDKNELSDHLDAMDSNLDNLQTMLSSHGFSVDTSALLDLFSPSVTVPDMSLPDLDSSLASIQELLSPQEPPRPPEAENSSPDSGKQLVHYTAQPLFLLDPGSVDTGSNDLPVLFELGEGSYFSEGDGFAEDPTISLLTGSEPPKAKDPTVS
The target in assay [12] is T7, SPIC (Homo sapiens, UniProt Q8N5J4 1-248).
T7 sequence: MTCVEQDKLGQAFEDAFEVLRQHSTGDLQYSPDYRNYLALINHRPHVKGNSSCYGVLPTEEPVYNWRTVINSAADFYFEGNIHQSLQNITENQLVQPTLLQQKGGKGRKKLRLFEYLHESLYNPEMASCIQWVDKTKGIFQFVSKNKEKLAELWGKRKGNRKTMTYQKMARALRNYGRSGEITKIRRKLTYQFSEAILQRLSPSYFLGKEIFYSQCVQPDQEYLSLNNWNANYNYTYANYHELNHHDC
The settings on record: protein: recombinant; tags: N-terminal GST; dsDNA, one strand shown. Put shortly:
as §1

Assay [13] deals with ELF4 (Homo sapiens, UniProt Q99607 1-663). The settings on record: protein: recombinant; tags: N-terminal GST; dsDNA, one strand shown. Put shortly: as §1
ELF4, sequence (Q99607 whole entry): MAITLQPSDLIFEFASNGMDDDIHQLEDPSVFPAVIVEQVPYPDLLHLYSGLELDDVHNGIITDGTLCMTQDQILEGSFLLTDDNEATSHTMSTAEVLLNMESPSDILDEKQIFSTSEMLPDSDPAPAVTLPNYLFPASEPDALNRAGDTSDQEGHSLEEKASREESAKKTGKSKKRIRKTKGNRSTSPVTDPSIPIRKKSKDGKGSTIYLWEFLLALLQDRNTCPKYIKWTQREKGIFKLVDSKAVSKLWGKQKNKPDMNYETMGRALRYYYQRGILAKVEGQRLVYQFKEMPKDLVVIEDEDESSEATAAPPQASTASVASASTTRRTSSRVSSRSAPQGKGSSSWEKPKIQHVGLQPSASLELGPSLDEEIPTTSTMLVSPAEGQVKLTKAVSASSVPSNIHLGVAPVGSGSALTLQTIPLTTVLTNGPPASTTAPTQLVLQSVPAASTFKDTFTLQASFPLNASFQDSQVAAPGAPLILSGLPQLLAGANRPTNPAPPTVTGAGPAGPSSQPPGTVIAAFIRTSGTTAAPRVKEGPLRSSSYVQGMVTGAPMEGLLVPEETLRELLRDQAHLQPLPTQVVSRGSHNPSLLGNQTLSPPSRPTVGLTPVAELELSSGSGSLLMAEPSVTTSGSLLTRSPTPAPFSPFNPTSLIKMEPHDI
The target in assay [14] is T8, ELK4 (Homo sapiens, UniProt P28324-2 1-405).
T8 sequence: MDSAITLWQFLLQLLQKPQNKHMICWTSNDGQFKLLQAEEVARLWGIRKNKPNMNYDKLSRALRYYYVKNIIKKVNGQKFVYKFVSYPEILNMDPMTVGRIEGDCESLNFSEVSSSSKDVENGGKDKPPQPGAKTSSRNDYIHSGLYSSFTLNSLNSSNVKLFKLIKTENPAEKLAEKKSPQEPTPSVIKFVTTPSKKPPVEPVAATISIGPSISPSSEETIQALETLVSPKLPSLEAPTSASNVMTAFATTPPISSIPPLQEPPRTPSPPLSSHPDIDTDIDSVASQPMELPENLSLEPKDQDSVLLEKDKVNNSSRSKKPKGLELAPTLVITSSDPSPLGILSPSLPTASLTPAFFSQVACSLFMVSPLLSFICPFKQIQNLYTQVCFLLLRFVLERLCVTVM
The note with it: protein: recombinant; tags: N-terminal GST; dsDNA, one strand shown. The method in brief:
as §1

For assay [15], the target named is T9, ETV2 (Homo sapiens, UniProt O00321 1-342).
T9 sequence: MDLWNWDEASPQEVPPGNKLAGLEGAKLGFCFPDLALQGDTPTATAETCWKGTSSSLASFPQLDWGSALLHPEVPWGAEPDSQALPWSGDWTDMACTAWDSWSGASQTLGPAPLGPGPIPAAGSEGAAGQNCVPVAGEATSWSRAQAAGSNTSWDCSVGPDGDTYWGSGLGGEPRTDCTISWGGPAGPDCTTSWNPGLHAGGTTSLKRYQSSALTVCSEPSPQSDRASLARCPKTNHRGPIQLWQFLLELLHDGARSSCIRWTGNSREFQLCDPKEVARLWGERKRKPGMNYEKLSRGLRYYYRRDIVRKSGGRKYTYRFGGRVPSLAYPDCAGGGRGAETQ
The note with it: protein: recombinant; tags: N-terminal GST; dsDNA, one strand shown. Put shortly: as §1

Assay [16] has as its target CRX (Homo sapiens, UniProt O43186 1-299). The settings on record: protein: recombinant; tags: N-terminal GST; dsDNA, one strand shown. Put shortly: as §1
Assay [17] addresses ETV1 (Homo sapiens, UniProt P50549 1-477). The settings on record: protein: recombinant; tags: N-terminal GST; dsDNA, one strand shown. The method in brief:
as §1

ETV1, sequence (P50549 whole entry): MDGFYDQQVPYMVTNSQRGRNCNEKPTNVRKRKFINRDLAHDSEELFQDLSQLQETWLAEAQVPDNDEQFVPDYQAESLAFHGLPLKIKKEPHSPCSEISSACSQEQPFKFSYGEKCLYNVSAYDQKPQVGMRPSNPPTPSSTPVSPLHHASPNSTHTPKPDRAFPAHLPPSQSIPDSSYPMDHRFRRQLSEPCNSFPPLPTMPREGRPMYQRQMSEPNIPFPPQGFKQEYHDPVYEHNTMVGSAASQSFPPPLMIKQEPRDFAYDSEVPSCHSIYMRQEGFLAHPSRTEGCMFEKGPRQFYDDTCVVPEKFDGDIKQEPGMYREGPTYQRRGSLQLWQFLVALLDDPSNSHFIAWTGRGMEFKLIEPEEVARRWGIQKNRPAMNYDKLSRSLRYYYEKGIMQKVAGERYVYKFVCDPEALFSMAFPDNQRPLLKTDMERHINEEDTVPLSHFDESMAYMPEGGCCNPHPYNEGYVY
ETV5, sequence (P41161 whole entry): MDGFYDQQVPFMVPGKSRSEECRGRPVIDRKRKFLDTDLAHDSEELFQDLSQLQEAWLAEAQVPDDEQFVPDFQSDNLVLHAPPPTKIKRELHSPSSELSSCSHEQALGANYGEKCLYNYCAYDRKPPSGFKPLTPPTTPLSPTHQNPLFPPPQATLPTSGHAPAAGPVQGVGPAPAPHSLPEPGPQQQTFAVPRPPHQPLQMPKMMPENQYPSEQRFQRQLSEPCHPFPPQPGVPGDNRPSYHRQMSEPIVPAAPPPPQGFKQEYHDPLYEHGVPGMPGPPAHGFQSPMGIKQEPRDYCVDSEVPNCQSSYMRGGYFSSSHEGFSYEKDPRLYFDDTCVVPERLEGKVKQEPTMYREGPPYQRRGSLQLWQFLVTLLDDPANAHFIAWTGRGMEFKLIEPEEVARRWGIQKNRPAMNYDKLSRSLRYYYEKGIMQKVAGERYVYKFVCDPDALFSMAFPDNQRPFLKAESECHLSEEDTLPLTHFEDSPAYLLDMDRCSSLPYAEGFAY
SPIB, sequence (Q01892 whole entry): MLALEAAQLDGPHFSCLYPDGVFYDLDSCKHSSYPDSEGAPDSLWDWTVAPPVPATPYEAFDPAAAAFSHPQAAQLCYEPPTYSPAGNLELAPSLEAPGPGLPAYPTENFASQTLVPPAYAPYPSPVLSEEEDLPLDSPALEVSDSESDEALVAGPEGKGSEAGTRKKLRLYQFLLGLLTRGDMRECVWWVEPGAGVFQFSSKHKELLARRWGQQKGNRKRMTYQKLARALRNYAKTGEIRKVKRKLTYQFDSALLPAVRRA
CRX, sequence (O43186 whole entry): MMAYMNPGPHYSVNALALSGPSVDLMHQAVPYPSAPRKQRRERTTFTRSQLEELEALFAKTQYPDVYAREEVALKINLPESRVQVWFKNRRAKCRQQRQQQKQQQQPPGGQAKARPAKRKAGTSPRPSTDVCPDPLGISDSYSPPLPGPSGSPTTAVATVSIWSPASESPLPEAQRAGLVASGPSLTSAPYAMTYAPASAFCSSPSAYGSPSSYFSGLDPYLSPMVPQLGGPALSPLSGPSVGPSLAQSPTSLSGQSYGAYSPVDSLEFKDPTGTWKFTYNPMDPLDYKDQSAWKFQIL

In the case of GATTTG, the binding signal is 1.24 fold enrichment (6-mer frequency, TF over GST control) in [1]; 1.16 fold enrichment (6-mer frequency, TF over GST control) in assay [2]; 1.22 fold enrichment (6-mer frequency, TF over GST control) in assay [3]; 1.11 fold enrichment (6-mer frequency, TF over GST control) in assay [4]; 1.12 fold enrichment (6-mer frequency, TF over GST control) in assay [5]; 1.11 fold enrichment (6-mer frequency, TF over GST control) in assay [6]. The binding signal was 1.08 fold enrichment (6-mer frequency, TF over GST control) in [7]; 1.12 fold enrichment (6-mer frequency, TF over GST control) in assay [8]; 1.11 fold enrichment (6-mer frequency, TF over GST control) in assay [9]; 1.25 fold enrichment (6-mer frequency, TF over GST control) in [10]; 1.39 fold enrichment (6-mer frequency, TF over GST control) in [11]; 1.17 fold enrichment (6-mer frequency, TF over GST control) in [12]. For the same sequence, the binding signal was 1.13 fold enrichment (6-mer frequency, TF over GST control) in [13]; 1.19 fold enrichment (6-mer frequency, TF over GST control) in assay [14]; 1.19 fold enrichment (6-mer frequency, TF over GST control) in assay [15]; 1.78 fold enrichment (6-mer frequency, TF over GST control) in assay [16]; 1.14 fold enrichment (6-mer frequency, TF over GST control) in [17].

With CTGGAC, the binding signal in assay [1] was 1.16 fold enrichment (6-mer frequency, TF over GST control); in assay [2], 1.07 fold enrichment (6-mer frequency, TF over GST control); in assay [3], 1.17 fold enrichment (6-mer frequency, TF over GST control); in assay [4], 1.13 fold enrichment (6-mer frequency, TF over GST control); in assay [5] it was 1.12 fold enrichment (6-mer frequency, TF over GST control); in assay [6], 1.13 fold enrichment (6-mer frequency, TF over GST control). The binding signal in assay [7] was 1.08 fold enrichment (6-mer frequency, TF over GST control); in assay [8], 1.05 fold enrichment (6-mer frequency, TF over GST control); in [9] it was 1.1 fold enrichment (6-mer frequency, TF over GST control); in assay [10] it was 1.18 fold enrichment (6-mer frequency, TF over GST control); in assay [11], 1.23 fold enrichment (6-mer frequency, TF over GST control); in assay [12], 1.1 fold enrichment (6-mer frequency, TF over GST control). Also, the binding signal in assay [13] is 1.19 fold enrichment (6-mer frequency, TF over GST control); in [14] it was 1.11 fold enrichment (6-mer frequency, TF over GST control); in assay [15], 1.2 fold enrichment (6-mer frequency, TF over GST control); in assay [17] it was 1.09 fold enrichment (6-mer frequency, TF over GST control).
